Measurements as given in ChEMBL document CHEMBL3988442, “University of Dundee, Small-Polar-MMV Screening Library” (2021).
The whole screen tested about 48,000 compounds, of which about 13,000 (27%) showed an effect of 50% or more. The list shows a part of the results.

Tested on: Wolbachia pipientis
Experiment: Anti-Wolbachia Cell-Based Screen
Format: functional
Design: scale not given: in the data most compounds retested in dose-response had high values
Conditions: 5 µM

Row | SMILES | Percent Effect
1 | CC(C)(CNC(=O)NCCOc1cccc(F)c1)C(N)=O | -10.47%
2 | CC1N(c2cnn(C)c2)C(=O)COC12CCN(c1ccccn1)CC2.O=C(O)C(F)(F)F (configuration not stated) | 138.6%
3 | O=C1N(CCCc2ccccc2)CCCC1(O)CNCC1CCCCC1 (configuration not stated) | 25.76%
4 | CNC(=O)[C@@]12CCO[C@@H]1CCN(S(=O)(=O)c1ccccc1C)C2 | -56.15%
5 | CN1CCOC(CNC(=O)Cc2ccccc2F)C1 (configuration not stated) | -10.58%
6 | CN(Cc1ccc(OCC(=O)N2CCOCC2)cc1)S(C)(=O)=O | -1.865%
7 | CCNC(=O)NC(=O)CNC(C)(C)c1ccc2c(c1)OCCO2 | 126.2%
8 | CCc1nnsc1C(=O)N1CCCN(Cc2ccc(F)cc2)CC1 | 12.06%
9 | CCN1CCC2(CC1)CC(COC)N(Cc1csc(C)n1)C2.O=C(O)C(F)(F)F.O=C(O)C(F)(F)F (configuration not stated) | 21.22%
10 | COC(=O)CCNC(=O)c1c[nH]cc1-c1cccc(OC)c1 | 3.352%
11 | N#Cc1ccccc1C(=O)N1C[C@@H](CN2CCCCCC2)[C@@H](CO)C1 | -2.218%
12 | C[C@@H]1CN(C2Cc3ccccc3C2)CC[C@@]1(O)C1CCOCC1 | 82.39%
13 | O=C(NCC(F)(F)F)C(c1cccnc1)N1CCOCC1 (configuration not stated) | -10.65%
14 | CCc1ccc(C(=O)NCc2ccnc(C)n2)cc1 | 0.2592%
15 | O=C(NCc1ccco1)N1CCC(n2cc(-c3ccccn3)nn2)CC1 | 27.21%
16 | COCCCN1CC2(CCN(C(=O)Cc3csc(C)n3)CC2)CC1=O | -10.63%
17 | COC(=O)c1ccoc1CN(C)CC(=O)N(C)C | 115.3%
18 | Cc1nccc([C@H]2C[C@@H]3CCN(S(=O)(=O)N(C)C)C[C@H]3O2)n1 | -8.198%
19 | O=C(c1nc2c(s1)CCCN2CC1CC1)N1CCOCC1 | 13.28%
20 | COc1ccc(C2CCCN2c2cnccn2)c(OC)c1 (configuration not stated) | 8.264%
21 | CN1CC(=O)N(c2ccccc2)Cc2c(NC3CC3)ncnc21 | 112.7%
22 | COc1ccccc1-c1csc(-c2cccc(C(=O)O)c2)n1 | 1.276%

Row | SMILES | Percent Effect
23 | CCN(C(=O)CN1CCC(c2cc3ccccc3[nH]2)CC1)C1CC1 | -6.072%
24 | CC(Nc1ncnc2c1CCNC2)c1ccc(C(C)(C)C)cc1 (configuration not stated) | 30.56%
25 | CNC(=O)c1ccc(NC(=O)NC(C)c2cc(C)oc2C)cc1 (configuration not stated) | -7.2%
26 | Cc1cc(NCCn2cccn2)n2ncnc2n1 | -4.993%
27 | CCC1(CNCc2ncc[nH]2)CCCC1 | -14.89%
28 | COCCOc1ncccc1-c1noc([C@@H]2CCCN2C2CCC2)n1 | -10.03%
29 | Cc1cc(N2CCC(N3CCOCC3)C2)n2nc(C)c(C)c2n1 (configuration not stated) | -1.501%
30 | COCC(=O)N1CCc2c(CNS(C)(=O)=O)n[nH]c2C1 | 5.679%
31 | c1ccc2c(Cc3nnc([C@H]4CCN(CC5CC5)C4)o3)c[nH]c2c1 | -3.432%
32 | COC(=O)N1CCCCC1C(=O)N1CCC(c2ccncc2)CC1 (configuration not stated) | -8.744%
33 | CCCc1nc(N(C)Cc2cnc(NC)nc2)c2cnn(C)c2n1 | 3.632%
34 | CNC(=O)CCN1CCN(C(C)c2ccc(Cl)cc2)CC1 (configuration not stated) | 7.005%
35 | CCc1ccc(NC(=O)C2CCN(C(=O)COC)CC2)cc1 | -3.205%
36 | CCCC(=O)Nc1sc(C(=O)OCC)c(C)c1C#N | 10.62%
37 | O=C(NC1CC1)C1CN(c2nc3ccccc3s2)CCN1 (configuration not stated) | -6.534%
38 | CCn1nc(C)c(C(C)NC(=O)c2cnc(N(C)C)nc2C)c1C (configuration not stated) | 101.2%
39 | O=C(c1ccccn1)N1C[C@@H]2CC[C@H](C1)N(C(=O)c1ccsc1)C2 | -66.93%
40 | CN1CC(c2ccccc2)CC12CCN(C(=O)c1ccc(F)cc1)CC2 (configuration not stated) | -4.742%
41 | NC(=O)CC1CCN(c2cncc(OCc3ccccc3)n2)CC1 | 92.73%
42 | COc1cc2ccccc2cc1C(=O)N1CCCC(c2nncn2C)C1 (configuration not stated) | 138.9%
43 | CN(C)c1ccc(NC(=O)NCc2cccnc2N(C)C)cn1 | 100.5%
44 | Cc1cncc(C2CCCN(C(=O)c3cccn3C)C2)n1 (configuration not stated) | 5.721%

Row | SMILES | Percent Effect
45 | O=C1CCSCC(C(=O)N2CCCC2)N1 (configuration not stated) | -10.11%
46 | CNc1nc(C2CCCCN2C(=O)COC)nc2c1CN(C)CC2 (configuration not stated) | 112%
47 | CC(C)CN(CC(=O)O)C(=O)c1ccc(F)cc1 | 116.8%
48 | CNc1nc(C)c(C(=O)N2CCCCC2CCc2ccc(O)cc2)s1 (configuration not stated) | -31.11%
49 | CC(C)c1nc(CN(C)C2CCN(Cc3nc(C4CC4)no3)C2)no1 (configuration not stated) | -21.22%
50 | CNC(=O)[C@@H]1CN(C(=O)CCOC)C[C@H]1c1ccnc(N2CCCC2)n1.Cl | 97.41%
51 | Cc1nc2cc(O)nn2c(C)c1CCC(=O)N(C)Cc1ccccc1 | 86.37%
52 | CCN1CCn2c(-c3cccc(F)c3)cnc2C12CCN(C(C)=O)CC2.O=C(O)C(F)(F)F | 112.1%
53 | O=C(O)C(F)(F)F.O=C(c1ccnnc1)N1C[C@@H]2C[C@@H](c3nc(C4CC4)cs3)O[C@@H]2C1 | 114.8%
54 | O=C1NCc2ccccc2CC12CCN(Cc1c(F)cccc1Cl)C2 (configuration not stated) | 159.3%
55 | CC(CNC(=O)c1cccnc1O)Cn1cccn1 (configuration not stated) | -0.5981%
56 | Cc1cccc(N2CCC3(CCCC(=O)N3)CC2)n1.O=C(O)C(F)(F)F | -22.27%
57 | Cc1cnn(C2CCCN(C(=O)Cn3ccc(=O)n(C)c3=O)C2)c1 (configuration not stated) | -20.71%
58 | COCCCNC(=O)CN(C)C1CCCN(c2cccnn2)C1 (configuration not stated) | 138.8%
59 | CSCC(=O)N1CCOC(c2nc(C)n[nH]2)C1 (configuration not stated) | 81.74%
60 | Cc1ncc(CC(=O)N2CCCC(COc3ccccc3F)C2)c(=O)[nH]1 (configuration not stated) | 16.93%
61 | CCN1CCN(C(=O)C(C)SC)CC1 (configuration not stated) | -3.808%
62 | COCC1CC2(CCN(Cc3ccc(C)o3)CC2)CN1C(C)C.O=C(O)C(F)(F)F.O=C(O)C(F)(F)F (configuration not stated) | 100.3%
63 | Cc1ccc(CNc2ccn(CCc3ccncc3)n2)s1 | 19.44%
64 | O=C(c1cnn(-c2ccccc2)c1)N1CCN(c2cnccn2)CC1 | -7.881%
65 | CN(C)C(=O)c1nc(CN2C(=O)OC[C@@H]2c2ccccc2)no1 | 1.255%
66 | CN(c1ccc(OCc2cnc(Cl)s2)cc1)S(C)(=O)=O | 2.089%

Row | SMILES | Percent Effect
67 | O=C(Cc1ccc(F)cc1)NCCNCC1CNc2ccnn2C1 (configuration not stated) | -7.839%
68 | Cn1ccnc1CN1CCC(F)(F)C2(CCN(c3cccnc3)C2)C1.O=C(O)C(F)(F)F.O=C(O)C(F)(F)F (configuration not stated) | 75.41%
69 | O=C(NC1CC1)[C@@H]1CCO[C@@H]2CCN(CC3CCC3)C[C@@H]21.O=C(O)C(F)(F)F | 20.69%
70 | O=C(c1cc[nH]n1)N1CCCC(c2cccc(-n3ccnc3)n2)C1 (configuration not stated) | -0.007784%
71 | CCc1nccn1CCC(=O)N1CCOC(c2ccc(F)cc2)C1 (configuration not stated) | 5.391%
72 | O=C1NCCCCC1NS(=O)(=O)N1CCCCCC1 (configuration not stated) | 41.49%
73 | Cc1cc(C)n(C2CN(CCC(N)=O)C2)n1 | 109.9%
74 | CN1CCC(c2cccc(Cc3ccccc3)n2)CC1 | 111.8%
75 | COc1cc(C)sc1C(=O)NCCC(=O)N(C)c1ccccc1 | -9.675%
76 | O=C(NCc1ccncc1)N1CCSCC1CCO (configuration not stated) | -7.144%
77 | CCCNC(=O)CCNC(=O)c1ccccc1N1CCOCC1 | 6.654%
78 | Cc1ccc(OCC(C)NS(C)(=O)=O)cc1C (configuration not stated) | 1.577%
79 | O=C(Cc1ccc(F)cc1)NCCNc1cc(N2CCCC2)cnn1 | 105.1%
80 | Cn1ccnc1CN1CCN(Cc2cc(C#N)ccc2F)CC1 | 0.8662%
81 | COc1ccc(N(Cc2ccco2)C(=O)COC(C)C)cc1F | -7.109%
82 | Cc1nccc(N[C@H]2CN(CCC(=O)NC3CCCC3)C[C@@H]2C2CC2)n1 | -19.22%
83 | CS(=O)(=O)CC(=O)NCC1OCCc2cn(CC3CC3)nc21 (configuration not stated) | -2.36%
84 | NC(=O)CN1CC(O)c2ccccc2S1(=O)=O (configuration not stated) | 96.32%
85 | CNC(=O)c1cc2c(nc1N(C)C)CCN(c1ncccn1)CC2.O=C(O)C(F)(F)F | 100.6%
86 | COc1cccc(-c2n[nH]cc2-c2nc(CC3CCN(C)CC3)no2)c1 | -18.5%
87 | Cc1cc(C)c2[nH]c(CN3CCCC(N4CCOCC4)C3)cc(=O)c2c1 (configuration not stated) | 0.1169%
88 | COc1ccc(C(=O)NCCCOC(C)c2ccccc2)c(OC)c1 (configuration not stated) | 92.39%

Row | SMILES | Percent Effect
89 | CCCc1cc(N2CCCC2Cn2nc(C)nc2C)n2ncnc2n1 (configuration not stated) | -15.77%
90 | COCc1nc(C(=O)N2CCCC2c2c(C)nn(C)c2C)cs1 (configuration not stated) | 3.792%
91 | COc1cc2c(cc1-c1nc3c(cnn3C(C)C3CC3)[nH]1)OCO2 (configuration not stated) | -2.531%
92 | O=C(O)C(F)(F)F.O=C(c1ccccc1F)N1C[C@@H]2COC[C@]2(COCc2cccnc2)C1 | 3.343%
93 | O=C(NC1CCCCC1)N1CCC(n2cc(-c3ccccn3)nn2)CC1 | -3.255%
94 | CCCc1n[nH]c(=O)n1Cc1ccccc1F | -4.193%
95 | O=C1CC[C@H]2CN(c3ncccc3F)CC[C@H]2N1CCc1ccccc1 | 4.939%
96 | Cc1nn(C)c(C)c1C1COCCN1C(=O)NC1CC1 (configuration not stated) | -3.324%
97 | Cc1nc(C(C)C)ncc1C(=O)N1CCc2c(nc(N(C)C)[nH]c2=O)C1 | -2.755%
98 | O=C(Cc1ccc2c(c1)CCO2)Nc1ccc(-n2cncn2)nc1 | -5.052%
99 | CCCn1[nH]cc/c1=N\C(=O)CN1CCOC(Cn2cc(C)cn2)C1 (configuration not stated) | 12.63%
100 | COCCC(=O)N1CCC2(CC1)CC(c1ccccc1)CN(C1CC1)C2 (configuration not stated) | -1.605%
101 | CCOCC(=O)N(Cc1ccccn1)Cc1ccccc1C | -6.914%
102 | Fc1cnc(N2CC[C@@H]3O[C@@H](COCc4cccnc4)CC[C@@H]32)nc1.O=C(O)C(F)(F)F | -5.936%
103 | O=C(c1ccnnc1)N1CCO[C@H]2[C@H](Oc3cccnc3)CC[C@@H]21 | 84%
104 | Cc1nc(C)c(CC(=O)N2C[C@@H](C(=O)O)[C@H](c3ccncc3)C2)s1 | -15.05%
105 | COCCNC(=O)c1nc(-c2cn(C)cn2)n2ccccc12 | 37.4%
106 | Cc1nc(C(C)(C)C)sc1C(=O)NCCn1cccn1 | 3.617%
107 | Cc1cccc(CN2CCCC3(CCC(=O)N3CCN(C)C)CC2)n1.O=C(O)C(F)(F)F.O=C(O)C(F)(F)F (configuration not stated) | 115.9%
